The values below come from PMC4336329 (PLoS ONE, 2015).

In all, about 310,000 compounds went through this assay and about 14,000 (4.5%) showed an effect of 50% or more. Effects have a minus sign here. Shown is part of a subset that was picked to be rich in strong results.
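Also: peak tail current of the secondary pulse compared with the same well before compound.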

Chain of human ether-à-go-go-related gene (hERG) potassium channel (Q12809 whole entry, looked up): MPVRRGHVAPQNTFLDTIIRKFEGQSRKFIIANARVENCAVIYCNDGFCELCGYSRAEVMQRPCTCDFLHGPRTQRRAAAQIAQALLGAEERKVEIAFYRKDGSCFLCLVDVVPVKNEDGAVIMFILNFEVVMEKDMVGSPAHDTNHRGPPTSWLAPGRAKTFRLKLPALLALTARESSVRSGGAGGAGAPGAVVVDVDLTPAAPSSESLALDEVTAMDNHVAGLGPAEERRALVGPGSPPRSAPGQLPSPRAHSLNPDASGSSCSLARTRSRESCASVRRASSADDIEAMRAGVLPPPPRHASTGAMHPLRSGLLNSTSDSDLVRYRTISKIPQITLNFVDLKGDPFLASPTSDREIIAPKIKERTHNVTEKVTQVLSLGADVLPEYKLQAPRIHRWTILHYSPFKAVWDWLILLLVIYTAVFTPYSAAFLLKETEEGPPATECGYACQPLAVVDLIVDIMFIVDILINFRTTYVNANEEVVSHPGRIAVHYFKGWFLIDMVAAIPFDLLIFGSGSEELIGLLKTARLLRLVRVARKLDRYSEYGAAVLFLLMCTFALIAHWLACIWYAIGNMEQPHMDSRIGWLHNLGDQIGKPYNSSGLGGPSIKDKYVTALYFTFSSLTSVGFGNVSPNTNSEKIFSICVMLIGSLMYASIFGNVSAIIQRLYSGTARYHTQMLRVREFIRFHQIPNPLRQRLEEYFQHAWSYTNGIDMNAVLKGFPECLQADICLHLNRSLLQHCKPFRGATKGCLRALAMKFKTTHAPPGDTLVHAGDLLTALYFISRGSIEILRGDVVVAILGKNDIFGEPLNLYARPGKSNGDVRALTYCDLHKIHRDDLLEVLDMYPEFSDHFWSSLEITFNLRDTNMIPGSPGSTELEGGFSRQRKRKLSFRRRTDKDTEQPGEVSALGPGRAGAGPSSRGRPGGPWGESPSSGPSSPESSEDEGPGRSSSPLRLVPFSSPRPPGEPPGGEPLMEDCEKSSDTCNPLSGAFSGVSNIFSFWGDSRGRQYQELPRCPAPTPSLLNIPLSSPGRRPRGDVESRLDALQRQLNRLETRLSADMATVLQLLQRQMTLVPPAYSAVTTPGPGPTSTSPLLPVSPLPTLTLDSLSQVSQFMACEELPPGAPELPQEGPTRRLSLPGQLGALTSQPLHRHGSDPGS

The experiment addresses human ether-à-go-go-related gene (hERG) potassium channel (human, UniProt Q12809). The experiment is described as follows: primary screen, population patch clamp on CHO cells stably expressing hERG; higher = less effect of the substance.
For `COC(=O)CCCC(NC(=S)N1CC2C[C@@H](C1)Cn1c2cccc1=O)C(=O)OC` (some centres unmarked), the “hERG current change (%, negative = inhibition) at 10uM” value is on record as 8.56%. In the case of `COc1ccc(-c2nc(C(=O)NCC3CCCO3)cc3c2[nH]c2ccccc23)cc1` (centres unmarked) it was -2.81%; in that of `COc1ccc2[nH]c3c(=O)n(CCCN4CCOCC4)cnc3c2c1`, -3.86%. In the case of `CNC(=O)c1c[nH]n2c(=O)c(Cc3ccccc3F)c(C)nc12` it was 16.9%; in that of `CCOC(=O)c1cccc(NC(=O)c2cc(C)nn2-c2ccccc2)c1`, -50.5%. In the case of `Cc1ccc(/C=N/NC(=O)NN(C)c2ncc(C(F)(F)F)cc2Cl)cc1` it was -3.09%; in that of `CC1CCCN(CC(=O)Nc2ccc(S(=O)(=O)N3CCCCCC3)cc2)C1` (centres unmarked), -66.8%. Take `NS(=O)(=O)c1ccc(CCNC(=O)COC(=O)CCSc2ccc(Cl)cc2)cc1`: the “hERG current change (%, negative = inhibition) at 10uM” value is on record as -18.5%. To `CCOc1cc(CNCCO)cc(Br)c1OCc1ccc(Cl)cc1.Cl` belongs -16.5%; to `CC(=O)N1CC(C)Sc2ccc(S(=O)(=O)NCc3ccccc3Cl)cc21` (centres unmarked), -8.78%.

In the case of `COC(=O)C(c1cc(OC)c(O)c(OC)c1)(N1CCNC(C)C1)C(F)(F)F` (centres unmarked), the “hERG current change (%, negative = inhibition) at 10uM” value is recorded as -9.77%. To `COc1cc(OC)c(OC)cc1CNCCNC(=O)c1nonc1N.Cl` belongs -0.502%; to `CCOc1ccccc1N1CCN(C(=O)c2c(-c3ccccc3Cl)noc2C)CC1`, 2.42%.

As to `COc1ccccc1-c1cc(C(=O)Nc2cc(C)nn2-c2ccccc2)no1`, the “hERG current change (%, negative = inhibition) at 10uM” value is recorded as 17%. To `NC(=O)C(c1ccccc1)c1ncc(C(F)(F)F)cc1Cl` (centres unmarked) belongs 4.88%; to `Cc1oc(CC(C)C)cc1C(=O)Nc1cccc2ccccc12`, -58.8%. In the case of `COc1ccc2c(c1)OC(O)(C(F)(F)F)CC2=O` (centres unmarked) it was -5.68%; in that of `O=c1[nH]c(O)c(C=Nc2ccc(F)c(Cl)c2)c(=O)[nH]1`, 7.3%; in that of `Cc1cc(=O)[nH]c2nnnn12`, 4.44%. To `CSCc1ccc(C(=O)N2CCC(CCC(=O)N(C)Cc3ccccc3)CC2)o1` belongs -50.7%. For the compound `COc1ccc(CCN2CC(O)=C(c3nc(C)cs3)C2=N)cc1OC`, the “hERG current change (%, negative = inhibition) at 10uM” value was found to be -21.8%. In the case of `COC(=O)c1cccc(CSc2nnc(-c3ccco3)n2-c2ccccc2)c1` it was -33.9%. For `CCn1cc(CN2CCC(n3nccc3NC(=O)c3ccccc3C)CC2)c(C)n1`, the “hERG current change (%, negative = inhibition) at 10uM” value is on record as -37.9%.

Turning to `CC(C)(C)c1cc(C(c2cccnc2)N2CCN(CCO)CC2)cc(C(C)(C)C)c1O` (centres unmarked), the “hERG current change (%, negative = inhibition) at 10uM” value is -53.8%.

For the compound `O=C1COc2ccc(S(=O)(=O)CCC(=O)NC3CCCCC3)cc2N1`, the “hERG current change (%, negative = inhibition) at 10uM” value was 11.8%.

For the compound `CCC(=O)c1ccc(N2CCN(C(=O)c3ccc(Br)cc3)CC2)c(F)c1`, the “hERG current change (%, negative = inhibition) at 10uM” value came out at -16%. Turning to `Brc1cccc(OCCN2CCCCC2)c1.O=C(O)C(=O)O`, the “hERG current change (%, negative = inhibition) at 10uM” value was -21.3%. To `COC(=O)c1nc(NC(=O)c2ccccc2)n[nH]1` belongs -9.58%; to `CN1/C(=C\C(=S)NC(=O)c2ccccc2Cl)C(C)(C)c2ccccc21`, 23.6%. `CCN1CCCC1CNCc1cccc(OC)c1OCc1ccccc1.Cl` (centres unmarked): the “hERG current change (%, negative = inhibition) at 10uM” value came to -26.9%.

As for `CCN1CCN(c2nc(Nc3cccc(OC)c3)nc(N)c2[N+](=O)[O-])CC1`, the “hERG current change (%, negative = inhibition) at 10uM” value was -73.3%. To `CC(=O)Nc1sc2c(c1CN1CCCC1)CCCC2` belongs 7.34%; to `O=C(NCc1ccc2c(c1)OCO2)C1CC(=O)N(C2CCCCCC2)C1` (centres unmarked), -11.3%.

Regarding `O=C(NCCc1ccccn1)c1ccc(OC(F)F)cc1`, the “hERG current change (%, negative = inhibition) at 10uM” value is -24.7%. To `C=CCn1c(SCC(=O)c2cccs2)nc2sc(CC)cc2c1=O` belongs -4.31%; to `Cc1ccc(-c2nc3ccccc3c(C(=O)NCc3cccs3)c2C)cc1`, -5.33%; to `CCC(=O)N1CCc2cc(S(=O)(=O)NC(CC(C)C)C(=O)N3CCc4ccccc43)ccc21` (centres unmarked), -2.28%. In the case of `CC(C)CCN1CCN(Cc2nc3ccccc3s2)CC1CCO` (centres unmarked) it was -41.4%; in that of `CC1CCCCN1CCn1c(=S)[nH]c2cc3c(cc2c1=O)OCO3` (centres unmarked), -29%; in that of `Cc1ccc(S(=O)(=O)N2CCN(C(=O)c3cc(=O)c4ccccc4o3)CC2)cc1`, -55%.

On to `CCn1c(CNC(=O)c2ccco2)nnc1SCC(=O)Nc1cc(F)ccc1C`, for which the “hERG current change (%, negative = inhibition) at 10uM” value is reported as -0.0602%. To `Cc1ccc(CN2CCSc3ccc(C(=O)N4CCC5(CC4)OCCO5)cc32)cc1` belongs -49.1%; to `O=C(Nc1ccccc1Cl)N1CCN(C/C=C/c2ccccc2)CC1`, -25.9%; to `Cc1c(C(=O)NN2CCOCC2)oc2ccccc12`, 16.5%.
